Measurements as given in PubChem BioAssay (NCATS).
“And” between values parts separate entries of the source, which are not always exact repeats. Equal values may be shown once. Results filed as inconclusive are left out. Unmarked numbers belong to inactive results. The source made the active and inactive calls. Calls come from the whole dose curve; as a rule, active = well fitted activation curve with a large enough effect in the signal ratio (not every such curve was filed as active); inconclusive = small, poorly fitted or top-dose-only effect, or a change in a side signal; inactive = flat fitted curve, though single readings scatter; the % refers to the signal ratio.

Assay: qHTS assay for small molecule activators of the p53 signaling pathway (AID 651743); for activation: series mostly up to about 92 µM; % of control where 0% means no effect
Conditions: HCT-116 p53RE-bla, beta-lactamase FRET ratio, 16 h; activation: stronger effect = higher value
Procedure, shortened: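 Screen for p53 pathway agonists uses stably transfected p53RE-bla HCT-116 cells, 4,000 per well, treated 16 h at 37 C with compounds in DMSO.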
Potency is the fitted concentration of half-maximal effect.

| Compound | activation | Potency |
| --- | --- | --- |
| COc1ccc(C(c2ccc(OC)cc2)C(Cl)(Cl)Cl)cc1 | 2.38% and 0.818% | – |
| O=C(O)COc1nc(Cl)c(Cl)cc1Cl | 1.93% | – |
| O=C(O)COc1ccccc1 | -8.89% | – |
| O=[N+]([O-])c1c(Cl)c(Cl)cc(Cl)c1Cl | -1.29% | – |
| Nc1ccc(Cl)cc1 | -2.94% | – |
| COc1nn(CSP(=S)(OC)OC)c(=O)s1 | 0.0507% | – |
| ClC1=C(Cl)[C@]2(Cl)[C@@H]3[C@@H]4C[C@@H]([C@H]5O[C@@H]45)[C@@H]3[C@@]1(Cl)C2(Cl)Cl | -1.42% | – |
| O=S(=O)(c1ccc(Cl)cc1)c1ccc(Cl)cc1 | -0.565% and -3.02% and 0.243% | – |
| c1cc2ccc3cccc4ccc(c1)c2c34 | 4.51% and 2.05% | – |
| OCCCBr | 1.31% | – |
| O=S(=O)(O)C(F)(F)C(F)(F)C(F)(F)C(F)(F)F | -0.542% and -4.63% | – |
| CN(C)NC(=O)CCC(=O)O | 0.825% and -3.72% | – |
| Nc1ccc([N+](=O)[O-])cc1 | 0.0042% | – |
| CCOP(=O)(NC(C)C)Oc1ccc(SC)c(C)c1 (stereo not drawn) | -4.79% and -0.487% | – |
| Nc1ccc(Cl)cc1N | 1.69% and 0.406% | – |
| CCCCCCCCc1ccc(O)cc1 | 0.0262% and -2.23% | – |
| O=C(Nc1ccccc1-c1ccc(Cl)cc1)c1cccnc1Cl | -6.13% | – |

| Compound | activation | Potency |
| --- | --- | --- |
| Cc1cc(O)ccc1Cl | -0.548% | – |
| C1CCC(NC2CCCCC2)CC1 | -5.71% and -0.896% and -1.09% | – |
| CCO/N=C(\CC)C1=C(O)CC(c2c(C)cc(C)cc2C)CC1=O (stereo not drawn) | 0.237% | – |
| C=CC(=O)NCNC(=O)C=C | -3.11% and -4.69% | – |
| CC(C)Oc1cccc(NC(=O)c2ccccc2C(F)(F)F)c1 | -2.47% | – |
| Clc1cnc(Oc2ccc(Oc3ncc(Cl)cc3Cl)cc2)c(Cl)c1 | -0.174% | – |
| CCCCCC[C@H]1C(=O)O[C@H](C)[C@H](NC(=O)c2cccc(NC=O)c2O)C(=O)O[C@@H](C)[C@@H]1OC(=O)CC(C)C | – | 20 nM (active) |
| CC(C)(C)C(O)C(Oc1ccc(Cl)cc1)n1cncn1 (stereo not drawn) | -1.72% | – |
| COC(C)(C)CCCC(C)C/C=C/C(C)=C/C(=O)OC(C)C (stereo not drawn) | -4.75% and -1.61% | – |
| C=CCC1=C(C)C(OC(=O)C2C(C=C(C)C)C2(C)C)CC1=O (stereo not drawn) | 1.22% | – |
| O=[N+]([O-])c1cc([N+](=O)[O-])c2ccccc2c1 | -0.898% | – |
| CS(=O)(=O)c1ccc(C(=O)C2C(=O)CCCC2=O)c([N+](=O)[O-])c1 | -1.94% | – |
| O=[N+]([O-])c1c2ccccc2cc2ccccc12 | 4.5% | – |
| CC(C)(O)C(=O)Nc1ccc([N+](=O)[O-])c(C(F)(F)F)c1 | 4.44% | – |
| CCCCC(CC)COC(=O)c1ccccc1C(=O)OCC(CC)CCCC (stereo not drawn) | -3.4% and 2.22% | – |
| CCCCOC(=O)c1ccccc1C(=O)OCc1ccccc1 | 1.28% and 1.63% | – |
